Screening data from PubChem.
TWEAK Fn14 block: inhibitors of TWEAK-Fn14 interaction signaling; AID 1159606; 2% of 360,000 active; inhibition, % at 10 µM; TWEAK-stimulated Fn14 reporter cells, luciferase luminescence, 8 h; in the data active means inhibition above about 50%
LGR2 antag: inhibitors of bursicon-induced Drosophila LGR2 receptor cAMP signaling | HEK293 LGR2, CRE-luciferase, bursicon-stimulated, 4 h | inhibition, % at 9.99 µM | 0.35% of 380,000 active | AID 720647;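 active means drop in luminescence signal, shown as inhibition above about 50% in the replicate tests, limit read from the data, passing the limit was not always enough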;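 further: agonist challenge used bursicon conditioned medium at about half maximal strength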
EWS-Fli block: blocks EWS/Fli oncoprotein-driven transcription. A673 NR0B1-luciferase reporter, viability-normalised. inhibition, % at 12.6 µM. 0.67% of 350,000 active;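 active means mean inhibition of at least 50% after viability correction, with every replicate also passing that limit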;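 further: firefly luciferase signal divided by Alamar Blue viability fluorescence both relative to DMSO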
PAX8 inh HTS: inhibitors of PAX8 transcriptional activity in RMG-I cells. 1.2% of 360,000 active. RMG-I TPO-luciferase reporter, SteadyGlo, 24 h. inhibition, % at 12.6 µM;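 active means mean replicate inhibition at least 60% with every replicate also reaching 60%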;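 further: luciferase light reporting Pax8 driven TPO promoter activity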
TROY NFkB inh: inhibitors of TROY-dependent NF-kB signaling; Q293 LMP1-TROYcd NF-kB luciferase reporter, 4 h; inhibition, % at 10 µM; 0.98% of 360,000 active;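 active means compounds whose plate-normalised and pattern-corrected inhibition of the luciferase reporter signal at the single screening dose is 50% or more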
A number is an active result. Sampled rows, rich in hits. Any-hit rate of the full collection: about 2.8%.

Results for FC(F)(F)c1cc(CCN2CCNC[C@@H]2CC2CCCCC2)cc(C(F)(F)F)c1 ?
TWEAK Fn14 block: inactive; LGR2 antag: inactive; EWS-Fli block: 55; PAX8 inh HTS: inactive; TROY NFkB inh: inactive

What do the screens show for `CC(C)NC(=O)N(C)C[C@H]1OCCCC[C@H](C)Oc2ccc(N(C)C)cc2C(=O)N([C@@H](C)CO)C[C@@H]1C`?
PAX8 inh HTS: inactive

How did Cn1cnc(S(=O)(=O)N2CCCCN3[C@H](CO)[C@H](c4ccc(C#CC5CC5)cc4)[C@H]3C2)c1 do in these assays?
EWS-Fli block: inactive; PAX8 inh HTS: inactive

What do the screens show for `CCN(CC)c1ccc(/C=N/NC(=O)c2ccco2)cc1`?
TWEAK Fn14 block: 64; LGR2 antag: inactive; PAX8 inh HTS: inactive; TROY NFkB inh: inactive

Results for C[C@H]1CN([C@@H](C)CO)S(=O)(=O)c2ccc(-c3ccccc3)cc2O[C@@H]1CN(C)C(=O)Cc1ccccc1 ?
LGR2 antag: inactive; EWS-Fli block: inactive; PAX8 inh HTS: inactive

Results for C[C@@H]1CCCCO[C@@H](CN(C)Cc2ccc(Cl)c(Cl)c2)[C@H](C)CN([C@H](C)CO)C(=O)c2cc(NS(=O)(=O)c3cccs3)ccc2O1 ?
LGR2 antag: inactive; EWS-Fli block: inactive; PAX8 inh HTS: inconclusive

How did CC(=O)c1cccc(-c2ccnc3c2CC(C(=O)NCc2ccco2)O3)c1 (stereo unspecified) do in these assays?
TWEAK Fn14 block: inactive; LGR2 antag: inactive; EWS-Fli block: inactive; PAX8 inh HTS: inactive; TROY NFkB inh: inactive

What do the screens show for `O=C1/C(=C/c2ccncc2)CCC/C1=C\c1ccncc1`?
TWEAK Fn14 block: 103; LGR2 antag: 95; EWS-Fli block: 71; PAX8 inh HTS: 71; TROY NFkB inh: 82

What do the screens show for `CCOC(=O)c1c(C)[nH]c(C(=O)OCCOc2ccc(Cl)cc2)c1C`?
TWEAK Fn14 block: inactive; LGR2 antag: inactive; EWS-Fli block: inactive; PAX8 inh HTS: inactive; TROY NFkB inh: inactive

Results for O=C(CC(Nc1ccccc1Cl)C(=O)OCC(=O)c1cccs1)c1ccccc1 (stereo unspecified) ?
TWEAK Fn14 block: 70; PAX8 inh HTS: inactive; TROY NFkB inh: 71

How did O=C1C(Cl)=C(N2CCCCC2)C(=O)C(Cl)=C1c1cnc(N2CCCCC2)s1 do in these assays?
TWEAK Fn14 block: 50.7; TROY NFkB inh: inactive

What do the screens show for `Cc1noc(C)c1S(=O)(=O)Nc1ccc2c(c1)C(=O)N([C@H](C)CO)C[C@@H](C)[C@H](CN(C)S(=O)(=O)c1c(C)noc1C)OCCCC[C@@H](C)O2`?
LGR2 antag: inactive; EWS-Fli block: inactive; PAX8 inh HTS: inactive

Results for COc1cccc(C(=O)N/N=C(/c2ccccc2)c2ccccn2)c1 ?
TWEAK Fn14 block: inactive; PAX8 inh HTS: 65; TROY NFkB inh: inactive

What do the screens show for `Cc1cccc(-c2noc(-c3ccc4c(c3)OCO4)n2)c1`?
TWEAK Fn14 block: 57; LGR2 antag: 66; EWS-Fli block: inactive; PAX8 inh HTS: inactive; TROY NFkB inh: inactive

How did CN(c1ccccc1)S(=O)(=O)c1cccc(NC(=O)c2ccc3ncsc3c2)c1 do in these assays?
TWEAK Fn14 block: 76; LGR2 antag: inactive; EWS-Fli block: inactive; PAX8 inh HTS: inactive; TROY NFkB inh: 63

How did Cc1ccc(Nc2ccccc2)cc1 do in these assays?
TWEAK Fn14 block: inactive; PAX8 inh HTS: inactive; TROY NFkB inh: inactive

How did COc1ccc(Nc2nc(-c3ccccc3)nc3ccccc23)cc1S(=O)(=O)N1CCOCC1 do in these assays?
TWEAK Fn14 block: inactive; LGR2 antag: inactive; EWS-Fli block: inactive; PAX8 inh HTS: 65.1; TROY NFkB inh: inactive

How did Cc1ccc(N2Cc3ccccc3C2=O)cc1 do in these assays?
TWEAK Fn14 block: 53; LGR2 antag: inactive; EWS-Fli block: inactive; PAX8 inh HTS: inactive; TROY NFkB inh: inactive

What do the screens show for `COC(=O)c1ccc(/C=C(\C#N)C(=O)NC(C)c2ccccc2)cc1` (stereo unspecified)?
TWEAK Fn14 block: 57; LGR2 antag: inactive; EWS-Fli block: inactive; PAX8 inh HTS: inactive; TROY NFkB inh: inactive

Results for Cc1ccc(-n2cc(-c3ccccc3)c3c(N4CCOCC4)ncnc32)cc1 ?
TWEAK Fn14 block: inactive; LGR2 antag: inactive; EWS-Fli block: inactive; PAX8 inh HTS: inactive; TROY NFkB inh: inactive

How did C[C@H](CO)N1C[C@H](C)[C@H](CN(C)S(C)(=O)=O)Oc2cc(C3=CCCC3)ccc2S1(=O)=O do in these assays?
LGR2 antag: inactive; EWS-Fli block: inactive

Results for Cc1ccc2nc(-c3ccccc3)cn2c1 ?
TWEAK Fn14 block: 105.4; TROY NFkB inh: 85.5

Results for C[C@H]1CN([C@@H](C)CO)C(=O)c2cc(NS(=O)(=O)c3cn(C)cn3)ccc2O[C@@H]1CN(C)Cc1ccc(C(F)(F)F)cc1 ?
LGR2 antag: inactive; EWS-Fli block: inactive; PAX8 inh HTS: inactive

Results for CCn1c(SCC(=O)Nc2nc3ccccc3s2)nnc1-c1ccc(Br)cc1 ?
TWEAK Fn14 block: 66; PAX8 inh HTS: inactive; TROY NFkB inh: inactive

Results for COc1ccc([Si](C)(C)[C@H]2[C@H](CCO)O[C@@]3(C(=O)N(C)c4ccccc43)[C@@H]2C)cc1 ?
EWS-Fli block: inactive; PAX8 inh HTS: inactive

Results for COc1ccc2cc3cc(C(=O)Nc4ccccc4N4CCN(C)CC4)oc3nc2c1 ?
TWEAK Fn14 block: inactive; PAX8 inh HTS: inactive; TROY NFkB inh: inactive

Results for CS(=O)c1nc(-c2ccc(Br)cc2)cc(-c2ccccc2)c1C#N (stereo unspecified) ?
TWEAK Fn14 block: 56; LGR2 antag: 97; EWS-Fli block: inactive; TROY NFkB inh: 74

What do the screens show for `C[C@H]1CN([C@@H](C)CO)C(=O)c2c(c3ccccc3n2C)-c2ccccc2CO[C@@H]1CN(C)C(=O)[C@H]1CCCN1C`?
LGR2 antag: inactive; EWS-Fli block: inactive; PAX8 inh HTS: inactive

Results for CCOC(=O)N1CCC(NC(=O)CCC(=O)N2CCOc3ccccc32)CC1 ?
TWEAK Fn14 block: 64

What do the screens show for `CC(C)C(=O)Nc1ccc2c(c1)C(=O)N(C)[C@@H]1CC[C@@H](CC(=O)O)O[C@@H]1CO2`?
LGR2 antag: inactive; EWS-Fli block: inactive; PAX8 inh HTS: inactive

What do the screens show for `O=C(Oc1c(-c2ccccc2Cl)oc2ccccc2c1=O)c1ccc(Cl)cc1`?
TWEAK Fn14 block: 50.1; LGR2 antag: inactive; EWS-Fli block: inactive; PAX8 inh HTS: 68.0; TROY NFkB inh: inactive

How did COc1ccc(/C=C/c2ccc3cccc(O)c3n2)c(OC)c1OC do in these assays?
TWEAK Fn14 block: 81.3; LGR2 antag: inactive; EWS-Fli block: inactive; PAX8 inh HTS: inactive; TROY NFkB inh: inactive

How did O=C(c1ccccc1F)N1C[C@H]2[C@@H](c3ccccc31)[C@@H](CO)N2CC1CCCCC1 do in these assays?
LGR2 antag: inactive; EWS-Fli block: inactive; PAX8 inh HTS: inactive

Results for CCCNC(=O)C[C@@H]1CC[C@H]2[C@@H](COC[C@@H](O)CN2C(=O)Nc2ccc3c(c2)OCO3)O1 ?
LGR2 antag: inactive; EWS-Fli block: inactive; PAX8 inh HTS: inactive

What do the screens show for `COc1ccc(C(=O)c2[nH]c(N)c(C(=O)NCCc3c[nH]c4ccccc34)c2-c2c(F)cccc2Cl)cc1`?
TWEAK Fn14 block: 54.5; LGR2 antag: inactive; EWS-Fli block: inactive; PAX8 inh HTS: inactive; TROY NFkB inh: inactive

Results for C[C@@H]1CCCCO[C@H](CN(C)S(=O)(=O)c2ccc(Cl)cc2)[C@H](C)CN([C@H](C)CO)C(=O)c2cc(NS(=O)(=O)c3ccc(F)cc3)ccc2O1 ?
LGR2 antag: inactive; EWS-Fli block: inactive; PAX8 inh HTS: inactive
